Compounds with a hit are over-represented: about 2.6% of the library has one in this group of screens.
Myeloid diff 2 = myeloid differentiation induction; ER-HoxA9 myeloid progenitors, lysozyme-GFP differentiation, flow cytometry; calls only at 10 µM; 1% of 360,000 active;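 active = normalized GFP-positive differentiation at or above the plate's own cutoff, the solvent-only control mean plus 3 SD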;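 also: cells exposed to compound for four days before flow analysis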
IDE act = boosts human insulin-degrading enzyme activity in HEK cells; activation, % at 5.96 µM; FAbeta-B cleavage, fluorescence polarization; 0% vehicle, 100% cell-free pure enzyme wells; 0.073% of 340,000 active; AID 493087;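 active = activation above the mean of all tested compounds plus 3 SD, set per screening campaign, cut at about 17% in these data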
CRFR2-BP antag = CRF-BP/CRF-R2 complex antagonism; 0.59% of 350,000 active; HEK293 CRF-R2/CRF-BP, CRF-induced calcium fluorescence; inhibition, % at 11.8 µM;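 active = inhibition of the ligand-induced calcium signal above about 50% at the single tested concentration, limit read from the data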
CRFBP-R2 agonist = CRF-BP/CRF-R2 complex agonism. HEK293 CRF-R2/CRF-BP, calcium dye fluorescence (FLIPR); percent of saturating CRF peptide response. activation, % at 13.2 µM. 0.46% of 350,000 active. AID 588473;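 active = activation of at least 50%, plus an integration ratio under a set limit after plate pattern correction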;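 also: plate controls were neutral control wells without compound for no effect and CRF at EC100 for full effect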
IDE inh = inhibitors of human insulin-degrading enzyme in cells; HEK cells, FAbetaB cleavage, fluorescence polarization; inhibition, % at 5.59 µM; 0.41% of 320,000 active; AID 434962;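 active = percent inhibition above the average of all tested compounds plus 3 SD, set per screening campaign, cut at about 16% in these data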;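 also: IDE supplied by intact live HEK cells; FP after avidin binding of uncleaved biotin substrate so inhibition keeps polarization high; 0% = DMSO wells and 100% = 60 µM reference IDE inhibitor Ii1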
TPT1 inhibitor = blocks Candida albicans tRNA 2'-phosphotransferase; recombinant caTPT1, FP RNA substrate dephosphorylation; inhibition, % at 5 µM; 0.81% of 300,000 active; AID 1962;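 active = inhibition above the mean of all tested compounds plus 3 SD, set per screening campaign, cut at about 24% in these data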;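 also: plate controls were DMSO alone for no effect and ferristatin control at 100 nM for full effect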
TPT1 inh confirm = confirmation of Candida albicans TPT1 inhibitors | shares compounds with TPT1 inhibitor | recombinant caTPT1, fluorescence polarization, RNase T1 coupled | inhibition, % at 5 µM | 74% of 2,400 active | AID 2149;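 active = inhibition above the primary screen limit, the mean inhibition of all tested compounds plus 3 SD, cut at about 25% in these data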
RNase T1 inh = RNase T1 inhibition in TPT1 counter-screen; shares compounds with TPT1 inhibitor; RNase T1 cleavage, fluorescence polarization, 1536-well; inhibition, % at 5 µM; 83% of 2,400 active; AID 2153;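 active = inhibition above the solvent-only control well mean plus 3 SD, limit set per screening run, cut at about 23% in these data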;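 also: plate controls were DMSO wells with enzyme for no effect and wells without RNase T1 for full effect; inhibitors block cleavage so intact labeled substrate keeps polarization high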
Target sequence (P00651 whole entry, looked up): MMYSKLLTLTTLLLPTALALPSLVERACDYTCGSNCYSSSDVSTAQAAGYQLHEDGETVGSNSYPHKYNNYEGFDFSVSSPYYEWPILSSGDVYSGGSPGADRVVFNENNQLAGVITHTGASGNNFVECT
IDE inh confirm = confirmation of human insulin-degrading enzyme inhibitors in cells; shares compounds with IDE inh; HEK cells, FAbetaB cleavage, fluorescence polarization; inhibition, % at 5.59 µM; 51% of 1,200 active; AID 435028;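 active = mean inhibition across triplicate wells above the cutoff set by the earlier primary insulin-degrading enzyme screen, cut at about 16% in these data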;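 also: 0% = DMSO wells and 100% = 60 µM reference IDE inhibitor Ii1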
HEK293 tox = kills HEK cells in IDE inhibitor counter-screen; shares compounds with IDE inh; HEK293 cytotoxicity, ATP luminescence; inhibition, % at 5.59 µM; 28% of 1,200 active; AID 449730; in the data active = inhibition above about 22%;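 also: 0% = vehicle wells and 100% = reference cytotoxic drug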
Myeloid diff = myeloid differentiation induction; calls only; 2% of 2,300 active; ER-HoxA9 myeloid progenitors, GFP/Mac1 double-positive flow; shares compounds with Myeloid diff 2;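 active = share of green or green-and-red cells above 9 and 9% in run 1 or 4 and 3% in run 2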
GFP autofluor = counter-screen for myeloid differentiation promoters: compound fluorescence; shares compounds with Myeloid diff 2; ER-HoxA9 myeloid progenitors, no estrogen, GFP autofluorescence flow cytometry; vehicle wells 0%, positive control 100%; fluorescence response, % (concentration not given with the values); 7.4% of 2,300 active; AID 651707;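 active = over 5% cells positive for green fluorescent reporter, or over 2% positive for both it and APC stain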;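 also: range taken on the double positive population between DMSO and positive control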
* marks the source's active call; other numbers are inactive results; i = inactive; nt = no result given; + = active, no number.

SMILES	Myeloid diff 2	IDE act	CRFR2-BP antag	CRFBP-R2 agonist	IDE inh	TPT1 inhibitor	TPT1 inh confirm	RNase T1 inh	Myeloid diff	GFP autofluor	others
Cc1ccc(C(=O)/C=C/c2ccccc2)o1	i	0.3	-0.7	-0.2	-1.5	1.5	nt	nt	nt	nt
O=C(NC1CCSC1)c1cccc(Cl)c1 (stereo not given)	i	7.3	-7.7	0.6	-3.3	0.1	nt	nt	nt	nt
CC(C)(CNC(=O)c1ccc(-c2ccccc2Cl)o1)N1CCOCC1	i	0.1	3.2	0.0	-6.6	-3.3	nt	nt	nt	nt
CC1=[N+](CC(=O)c2ccccc2)CCn2cccc21	+	nt	-14.5	3.9	4.6	49.0*	-1.6	0.7	i	1.1
Cc1ccc2c(nc3s/c(=C\c4ccc(-c5ccccc5C(=O)O)o4)c(=O)n32)c1C	i	-5.1	-76.7	126.3*	2.2	116.0*	137.8*	130.4*	i	12.7*
Cc1noc(C)c1NC(=O)Nc1cccc2c1O[C@H](CN(C)S(=O)(=O)c1cn(C)cn1)[C@@H](C)CN([C@H](C)CO)C2=O	i	1.9	4.8	-0.8	8.8	nt	nt	nt	nt	nt
CCOC(=O)SC1=N/C(=C\c2ccc(N(C)C)cc2)C(=O)S1	i	-27.3	-51.7	44.3	8.2	82.2*	101.2*	101.9*	i	0.6
O=C(O)Cc1sc(N/N=C\c2ccncc2)nc1-c1ccccc1	i	-67.0	-30.9	33.8	40.0*	51.6*	43.0*	50.6*	i	0.0	IDE inh confirm=32.1*;HEK293 tox=10.2
C=CCN1C(=O)C2(NNc3ccccc3O2)c2ccccc21 (stereo not given)	i	0.2	-12.3	8.5	2.4	84.6*	103.3*	107.3*	i	94.9*
CCOC(=O)[C@]12CCC=C1N(Cc1ccc3c(c1)OCO3)C(=O)[C@H](CC(=O)N1CCC(c3ccccc3)CC1)C2	i	nt	nt	nt	nt	nt	nt	nt	nt	nt
CCOC(=O)c1ccc(NC(=S)Nc2ccc(C)cc2)cc1	i	-1.5	2.0	-1.1	6.2	-2.0	nt	nt	nt	nt
COc1ccc(-c2nc(CN3CCC(C(=O)N4CCc5ccccc54)CC3)c(C)o2)cc1OC	i	4.6	22.3	-2.6	0.8	-3.9	nt	nt	i	0.7
Cc1cc(N2CCCC2)ccc1/C=C1\NC(=S)N(C)C1=O	i	-118.6	-197.1	169.5*	79.2*	164.1*	166.5*	153.6*	i	51.2*	IDE inh confirm=115.7*;HEK293 tox=16.0
CCCCCN(C(=O)CCC(=O)OCC(=O)N(C)c1ccccc1)c1c(N)n(CCCC)c(=O)[nH]c1=O	i	2.2	3.0	1.3	0.4	0.1	nt	nt	nt	nt
COc1ccc(Br)c(-c2nc(CS(=O)(=O)c3ccc(F)cc3)no2)c1	i	-2.0	-6.5	1.9	0.5	3.4	nt	nt	i	0.3
CCc1ccc(/C=C/c2c[nH]c3ccccc23)[n+](CC)c1	+	-6.8	-9.8	25.2	8.0	31.2*	29.3*	38.2*	i	7.0*
COc1ccc(-n2c(C)cc(/C=C3\SC(=S)N(Cc4ccco4)C3=O)c2C)cc1	+	-8.4	-40.6	24.9	16.6*	122.3*	121.8*	123.0*	+	3.4	IDE inh confirm=18.3*;HEK293 tox=11.0
O=C1c2cccc3c(N4CCCCC4)ccc(c23)C(=O)N1c1cccc(O)c1	+	-139.9	-131.8	161.4*	124.4*	75.3*	52.4*	60.9*	i	0.3	IDE inh confirm=152.9*;HEK293 tox=24.8*
CN1CCN(Cc2nc(Cc3ccccc3)no2)CC1c1ccccc1 (stereo not given)	i	0.9	-15.5	2.4	-0.8	0.1	nt	nt	i	0.0
CCn1cc(C(=O)NN)c(=O)c2cc(F)c(N3CCCCC3)cc21	i	1.2	-8.3	-6.6	nt	nt	nt	nt	nt	nt
Nc1c(Cl)cc2c(c1Oc1ccccc1)C(=O)c1ccccc1C2=O	+	1.1	-9.6	-1.1	4.5	25.1*	30.4*	40.9*	i	0.0
CCOC(=O)c1sc2nc3c(SCCC#N)cc(C(=O)c4cc(F)ccc4O)cn3c(=O)c2c1C	+	-2.0	8.3	7.8	-4.1	48.2*	27.2*	31.5*	i	0.0
O=C(O)c1ccc(-c2ccc(/C=c3/sc4nc5ccccc5n4c3=O)o2)cc1Cl	i	-1.0	-86.4	118.0*	3.6	49.3*	119.6*	121.9*	i	0.2
COc1ccc(NC(=O)CC(=O)Nc2ccc(OC)cc2OC)c(OC)c1	i	3.6	5.7	0.6	8.4	-1.2	nt	nt	nt	nt
CCCN1CCc2c(sc(NC(=O)c3ccc(S(=O)(=O)N(C)c4ccccc4)cc3)c2C(=O)NC)C1	+	-8.5	-62.8	63.1*	5.2	104.3*	110.5*	117.5*	i	1.0
SMILES	Myeloid diff 2	IDE act	CRFR2-BP antag	CRFBP-R2 agonist	IDE inh	TPT1 inhibitor	TPT1 inh confirm	RNase T1 inh	Myeloid diff	GFP autofluor	others
NC(=S)N/N=C/c1ccc(-c2ccc([N+](=O)[O-])cc2)o1	i	-4.1	7.9	-1.2	-1.4	27.4*	35.9*	47.3*	i	3.2
Cn1c(=N)n(CC(=O)C(C)(C)C)c2ccccc21	i	-2.3	11.8	-0.3	0.1	-2.5	nt	nt	i	0.6
CCOc1ccccc1NC(=O)CSc1nc(N)c(C#N)cc1C#N	i	2.9	-11.4	1.1	-1.8	20.5	nt	nt	nt	nt
COc1ccc(Cc2n[nH]c(=O)c3ccccc23)cc1OC	i	0.5	6.2	7.5	0.1	-0.8	nt	nt	i	0.0
CNC(=O)c1c(NC(=O)c2ccc(S(=O)(=O)N3CCCc4ccccc43)cc2)sc2c1CCN(C)C2	+	-4.4	-128.2	158.6*	1.0	103.3*	79.4*	87.6*	+	0.0
CCOc1ccc(NS(=O)(=O)c2c(C(=O)N3CCCCCC3)c(C)n(C)c2C)cc1	i	0.3	-7.5	-1.4	-3.0	-0.4	nt	nt	nt	nt
CCOC(=O)/C(=C/C=C1\Sc2ccccc2N1CC)C(C)=O	i	-145.6	-233.2	237.5*	101.2*	174.4*	188.9*	170.3*	i	0.0	IDE inh confirm=142.9*;HEK293 tox=19.8
CN1CCc2c(sc(/N=C/c3c[nH]c4ccccc34)c2C#N)C1	+	nt	13.2	8.5	2.4	44.1*	43.4*	52.7*	i	16.2*
CN(C)c1ccc(/C=N/N=C2/NC(=O)/C(=C/c3ccc([N+](=O)[O-])cc3)S2)cc1	+	-0.6	47.2	-1.0	-1.6	44.4*	48.6*	63.1*	i	95.1*
